Parameters in all cases: scale not given: direction of the effect not stated beside the values
The target in experiment [1] is Protein translocase subunit SecA (Escherichia coli (strain K12)) (UniProt P10408). The experiment is described as follows: Assay to Identify E. coli SecA ATPase Inhibitors. It is filed as functional. Conditions: 30 µM.
Experiment [2] concerns the target T1, Ubiquitin-activating enzyme e1, putative (Leishmania donovani (strain BPK282A1)) (UniProt E9BSI1).
T1 sequence (whole entry): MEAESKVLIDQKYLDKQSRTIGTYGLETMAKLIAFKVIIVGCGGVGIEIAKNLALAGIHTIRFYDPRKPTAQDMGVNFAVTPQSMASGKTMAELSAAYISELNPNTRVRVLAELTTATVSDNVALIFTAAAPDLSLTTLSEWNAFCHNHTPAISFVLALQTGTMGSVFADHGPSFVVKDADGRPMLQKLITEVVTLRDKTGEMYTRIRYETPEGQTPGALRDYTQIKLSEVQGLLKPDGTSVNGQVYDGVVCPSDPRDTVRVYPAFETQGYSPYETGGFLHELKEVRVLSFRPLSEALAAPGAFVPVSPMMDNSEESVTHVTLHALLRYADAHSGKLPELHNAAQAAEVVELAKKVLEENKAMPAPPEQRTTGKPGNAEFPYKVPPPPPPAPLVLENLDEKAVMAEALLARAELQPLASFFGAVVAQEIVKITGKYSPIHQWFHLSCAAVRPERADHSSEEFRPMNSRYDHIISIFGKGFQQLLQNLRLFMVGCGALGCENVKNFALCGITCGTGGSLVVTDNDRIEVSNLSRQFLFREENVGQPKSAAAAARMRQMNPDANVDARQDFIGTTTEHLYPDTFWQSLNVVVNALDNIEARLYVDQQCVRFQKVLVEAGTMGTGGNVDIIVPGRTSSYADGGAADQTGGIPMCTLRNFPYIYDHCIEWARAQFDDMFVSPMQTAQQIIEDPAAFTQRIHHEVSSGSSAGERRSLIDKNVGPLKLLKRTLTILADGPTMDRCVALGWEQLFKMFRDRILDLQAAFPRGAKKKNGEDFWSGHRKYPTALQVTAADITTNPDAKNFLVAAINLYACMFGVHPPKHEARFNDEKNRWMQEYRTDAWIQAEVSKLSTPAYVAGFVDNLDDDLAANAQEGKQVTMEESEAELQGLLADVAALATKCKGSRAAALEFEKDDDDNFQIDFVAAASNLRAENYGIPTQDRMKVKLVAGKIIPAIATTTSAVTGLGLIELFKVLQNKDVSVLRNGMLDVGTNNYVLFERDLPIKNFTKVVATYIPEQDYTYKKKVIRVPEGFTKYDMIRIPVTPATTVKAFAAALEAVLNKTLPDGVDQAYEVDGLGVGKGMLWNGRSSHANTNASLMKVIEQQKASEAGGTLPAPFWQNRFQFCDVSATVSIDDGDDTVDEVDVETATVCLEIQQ
Description: Leishmania donovani Ubiquitin Activating Enzyme (LdE1). The format is functional. As to conditions: 30 µM.

Experiment [3] deals with AMP-activated protein kinase, AMPK (Homo sapiens) (UniProt P54646+O43741+P54619+Q9UGJ0+Q9Y478+Q13131+Q9UGI9). The experiment is described as follows: AMP-dependent Kinase enzyme assay. An in vitro enzyme assay that detects ADP turnover that is directly proportional to AMPK activity. This uses naive AMPK that is activated during the assay with MK-8722. It is filed as functional. As to conditions: 30 µM.

For experiment [4], the target named is Sialic acid-binding Ig-like lectin 9 (Homo sapiens) (UniProt Q9Y336). Description: Hs-Siglec9 ALPHAscreen SOP 20170721. Conditions: 10 µM.
Another experiment concerns Trypanosoma cruzi. Description: Trypanosoma cruzi phosphomannomutase and mannose-1-phosphate guanylyltransferase assay. The format is functional. As to conditions: 10 µM.
Experiment [5] concerns the target T2, Arginase-2, mitochondrial (Homo sapiens) (UniProt P78540).
T2 sequence (whole entry): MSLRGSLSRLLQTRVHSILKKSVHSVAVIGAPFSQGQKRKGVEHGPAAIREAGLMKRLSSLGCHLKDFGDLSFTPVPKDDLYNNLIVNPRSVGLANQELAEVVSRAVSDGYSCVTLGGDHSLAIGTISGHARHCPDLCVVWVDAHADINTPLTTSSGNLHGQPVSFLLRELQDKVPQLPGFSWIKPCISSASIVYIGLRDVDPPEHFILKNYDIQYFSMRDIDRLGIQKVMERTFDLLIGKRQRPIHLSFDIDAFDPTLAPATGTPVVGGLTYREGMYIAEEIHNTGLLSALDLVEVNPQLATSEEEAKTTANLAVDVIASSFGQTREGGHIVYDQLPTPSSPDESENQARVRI
Description: in vitro enzyme assay to detect the production of urea directly proportional to the activity of Arginase II. Further: in the data most compounds retested in dose-response had high values. The format is functional. As to conditions: 33.3 µM.

Experiment [6] addresses T3, Proteasome subunit beta (Trypanosoma cruzi) (UniProt O96673).
T3 sequence (whole entry): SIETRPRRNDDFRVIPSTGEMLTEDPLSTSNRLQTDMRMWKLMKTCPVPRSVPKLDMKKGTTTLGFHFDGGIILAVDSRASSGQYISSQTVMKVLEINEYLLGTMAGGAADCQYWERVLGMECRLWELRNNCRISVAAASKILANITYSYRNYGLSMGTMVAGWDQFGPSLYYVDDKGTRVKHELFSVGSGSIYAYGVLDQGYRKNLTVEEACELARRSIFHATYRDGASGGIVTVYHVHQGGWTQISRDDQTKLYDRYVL
The experiment is described as follows: Trypanosoma cruzi proteasome chymotrypsin-like activity (TcProtChymo) assay. Further: in the data most compounds retested in dose-response had high values. The format is functional. As to conditions: 9.37 µM.

The species entered for another experiment is Homo sapiens. Description: To identify inhibition of the IFN signalling (Jak-Stat) pathway via expression of an eGFP reporter gene under the control of an IFN-stimulated response element (ISRE) containing MxA promoter. The format is functional. Conditions: 30 µM.
The target in experiment [7] is T4, Tyrosyl-tRNA synthetase, putative (Trypanosoma cruzi (strain CL Brener)) (UniProt Q4DSP6).
T4 sequence (whole entry): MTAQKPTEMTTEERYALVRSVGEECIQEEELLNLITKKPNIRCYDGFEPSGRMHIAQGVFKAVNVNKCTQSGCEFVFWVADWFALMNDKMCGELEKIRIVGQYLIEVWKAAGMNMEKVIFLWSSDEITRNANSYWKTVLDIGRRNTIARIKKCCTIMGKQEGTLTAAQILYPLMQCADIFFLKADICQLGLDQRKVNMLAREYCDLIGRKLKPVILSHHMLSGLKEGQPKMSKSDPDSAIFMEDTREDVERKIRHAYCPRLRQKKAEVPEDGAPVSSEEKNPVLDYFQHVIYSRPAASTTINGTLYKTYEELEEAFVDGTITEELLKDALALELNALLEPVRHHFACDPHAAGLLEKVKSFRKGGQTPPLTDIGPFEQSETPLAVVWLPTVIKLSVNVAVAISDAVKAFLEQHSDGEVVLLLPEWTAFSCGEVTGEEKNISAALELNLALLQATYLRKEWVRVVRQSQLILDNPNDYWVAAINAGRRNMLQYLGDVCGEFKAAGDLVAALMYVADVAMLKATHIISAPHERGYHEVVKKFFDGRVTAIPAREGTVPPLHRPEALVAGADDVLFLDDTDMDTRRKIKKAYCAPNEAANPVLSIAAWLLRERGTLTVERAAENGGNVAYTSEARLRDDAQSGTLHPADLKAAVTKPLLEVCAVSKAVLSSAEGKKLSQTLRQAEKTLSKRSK
The experiment is described as follows: Trypanosoma cruzi tyrosyl tRNA synthetase (TcYRS) _High Tyrosine SOP. Further: in the data most compounds retested in dose-response had high values. The format is functional. Conditions: 30 µM.

Experiment [8] deals with T4, Tyrosyl-tRNA synthetase, putative (Trypanosoma cruzi (strain CL Brener)). Description: Trypanosoma cruzi tyrosyl tRNA synthetase (TcYRS) SOP. It is filed as functional. Conditions: 30 µM.
Experiment [9] concerns the target Chromo domain-containing protein 1 (Saccharomyces cerevisiae (strain ATCC 204508 / S288c) (Baker's yeast)) (UniProt P32657). Description: ScCHD-1 Enzyme Inhibition Assay. Further: in the data most compounds retested in dose-response had high values. The format is functional. As to conditions: 30 µM.

For some assays here: Entries with a potency or affinity are not part of this list.

Protein translocase subunit SecA (Escherichia coli (strain K12)), sequence (P10408 whole entry): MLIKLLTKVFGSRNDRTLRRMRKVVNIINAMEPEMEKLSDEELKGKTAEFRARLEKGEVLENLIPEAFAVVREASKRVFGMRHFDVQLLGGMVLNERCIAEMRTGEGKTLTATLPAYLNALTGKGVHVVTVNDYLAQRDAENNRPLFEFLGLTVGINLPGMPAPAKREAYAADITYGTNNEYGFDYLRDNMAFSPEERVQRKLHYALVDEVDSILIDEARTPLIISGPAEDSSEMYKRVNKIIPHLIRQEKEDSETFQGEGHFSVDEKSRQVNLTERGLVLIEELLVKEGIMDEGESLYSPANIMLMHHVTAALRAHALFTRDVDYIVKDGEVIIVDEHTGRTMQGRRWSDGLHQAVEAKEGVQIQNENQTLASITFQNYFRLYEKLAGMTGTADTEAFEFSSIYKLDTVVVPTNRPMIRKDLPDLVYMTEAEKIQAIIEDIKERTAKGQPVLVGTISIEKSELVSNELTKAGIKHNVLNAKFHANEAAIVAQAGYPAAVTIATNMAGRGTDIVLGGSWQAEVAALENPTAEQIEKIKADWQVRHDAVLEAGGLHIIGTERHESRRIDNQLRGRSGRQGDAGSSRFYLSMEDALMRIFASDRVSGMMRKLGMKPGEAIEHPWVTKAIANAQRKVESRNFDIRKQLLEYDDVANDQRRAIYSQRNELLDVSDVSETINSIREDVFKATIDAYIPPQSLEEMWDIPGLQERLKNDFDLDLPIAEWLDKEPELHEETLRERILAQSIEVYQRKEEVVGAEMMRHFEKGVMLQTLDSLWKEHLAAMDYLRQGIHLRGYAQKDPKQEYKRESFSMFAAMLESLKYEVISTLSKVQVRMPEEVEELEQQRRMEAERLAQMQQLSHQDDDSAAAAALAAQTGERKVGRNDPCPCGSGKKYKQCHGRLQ
Chromo domain-containing protein 1 (Saccharomyces cerevisiae (strain ATCC 204508 / S288c) (Baker's yeast)), sequence (P32657 whole entry, the tested form may be a part): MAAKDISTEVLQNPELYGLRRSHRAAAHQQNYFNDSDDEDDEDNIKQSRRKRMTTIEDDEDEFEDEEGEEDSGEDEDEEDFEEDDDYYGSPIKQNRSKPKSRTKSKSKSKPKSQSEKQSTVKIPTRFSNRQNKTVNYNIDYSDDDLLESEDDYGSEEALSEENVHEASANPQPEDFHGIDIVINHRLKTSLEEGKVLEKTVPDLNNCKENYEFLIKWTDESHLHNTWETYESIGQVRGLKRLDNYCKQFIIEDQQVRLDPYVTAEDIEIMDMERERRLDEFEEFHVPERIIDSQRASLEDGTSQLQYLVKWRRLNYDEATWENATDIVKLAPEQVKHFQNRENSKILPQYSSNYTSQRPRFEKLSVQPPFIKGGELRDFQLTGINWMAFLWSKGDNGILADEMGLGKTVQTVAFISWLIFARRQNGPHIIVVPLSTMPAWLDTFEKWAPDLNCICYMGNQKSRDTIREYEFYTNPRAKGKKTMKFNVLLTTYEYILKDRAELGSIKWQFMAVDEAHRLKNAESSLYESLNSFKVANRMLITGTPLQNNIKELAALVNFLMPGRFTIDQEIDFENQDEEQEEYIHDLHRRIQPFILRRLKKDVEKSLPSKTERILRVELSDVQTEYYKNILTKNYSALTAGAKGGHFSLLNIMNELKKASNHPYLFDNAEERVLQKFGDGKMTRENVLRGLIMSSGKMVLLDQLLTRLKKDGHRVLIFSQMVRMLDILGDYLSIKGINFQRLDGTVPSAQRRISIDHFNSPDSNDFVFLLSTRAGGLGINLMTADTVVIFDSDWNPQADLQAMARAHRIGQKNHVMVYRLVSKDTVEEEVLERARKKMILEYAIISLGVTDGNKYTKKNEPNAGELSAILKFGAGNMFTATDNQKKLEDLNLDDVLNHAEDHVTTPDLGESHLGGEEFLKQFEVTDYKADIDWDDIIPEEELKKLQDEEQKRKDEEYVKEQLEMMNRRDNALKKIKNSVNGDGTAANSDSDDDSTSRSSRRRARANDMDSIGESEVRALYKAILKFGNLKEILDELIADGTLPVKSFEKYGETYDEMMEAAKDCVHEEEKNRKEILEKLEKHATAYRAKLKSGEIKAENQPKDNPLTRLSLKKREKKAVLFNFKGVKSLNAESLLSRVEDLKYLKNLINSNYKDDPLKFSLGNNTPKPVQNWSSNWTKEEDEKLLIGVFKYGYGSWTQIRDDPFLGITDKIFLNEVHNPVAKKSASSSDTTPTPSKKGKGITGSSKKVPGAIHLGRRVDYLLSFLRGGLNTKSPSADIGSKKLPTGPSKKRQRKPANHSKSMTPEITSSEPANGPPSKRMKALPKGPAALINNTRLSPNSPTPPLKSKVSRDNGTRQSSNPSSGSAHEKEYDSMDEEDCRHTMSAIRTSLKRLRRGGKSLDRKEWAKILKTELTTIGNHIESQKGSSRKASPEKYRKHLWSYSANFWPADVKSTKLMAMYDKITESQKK
Sialic acid-binding Ig-like lectin 9 (Homo sapiens), sequence (Q9Y336 whole entry): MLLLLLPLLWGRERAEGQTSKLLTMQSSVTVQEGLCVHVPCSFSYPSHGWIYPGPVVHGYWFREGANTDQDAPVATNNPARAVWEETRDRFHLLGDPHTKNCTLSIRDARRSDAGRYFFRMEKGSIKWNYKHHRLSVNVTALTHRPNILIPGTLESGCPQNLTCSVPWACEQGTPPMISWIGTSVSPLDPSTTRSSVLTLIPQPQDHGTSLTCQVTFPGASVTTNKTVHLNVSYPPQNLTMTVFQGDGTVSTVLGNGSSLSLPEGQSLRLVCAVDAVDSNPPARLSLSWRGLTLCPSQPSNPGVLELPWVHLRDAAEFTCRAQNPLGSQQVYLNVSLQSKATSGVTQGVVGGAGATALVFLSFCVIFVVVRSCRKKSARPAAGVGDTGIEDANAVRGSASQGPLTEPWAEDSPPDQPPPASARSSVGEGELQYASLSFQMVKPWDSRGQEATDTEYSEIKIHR

Regarding `CCc1cnc(CN(C(C)=O)C2CCN(CCS(C)(=O)=O)C2)o1` (stereo not given), the Percent Effect is -2.33% in experiment [1]; 6.94% in [2]; -4.16% in [3]; 16.1% in [4]; 0.291% with Trypanosoma cruzi; 9.27% in experiment [5]. For the same molecule, the Percent Effect was 13.3% in [6]; 10.7% in the experiment listed under Homo sapiens; 4.21% in [7]; 10.3% in experiment [8]; -8.92% in experiment [9].
As for `Cc1ccc(C#N)c(N2CCC(c3nccn3Cc3cscn3)CC2)n1`, the Percent Effect in experiment [1] was -1.6%; in experiment [2], 10.7%; in experiment [3] it was -4.04%; in [4], 15.7%; in the experiment on Trypanosoma cruzi, 5.75%; in experiment [5], 9.38%. Further, the Percent Effect is 13.2% in experiment [6]; 3.33% in the experiment filed under Homo sapiens; 4.92% in [7]; 16.1% in [8]; -7.28% in experiment [9].
Regarding `COc1ccccc1N1CCC(CNCc2cccc(O)c2)C1` (stereo not given), the Percent Effect was -2.9% in experiment [1]; -5.41% in experiment [2]; 15.1% in experiment [3]; 11% in experiment [4]; 1.6% in the experiment on Trypanosoma cruzi; -4.81% in experiment [5]. The Percent Effect in experiment [6] was 4.14%; in the experiment listed under Homo sapiens it was 20.2%; in experiment [7] it was 0.493%; in experiment [8], 6.17%; in experiment [9], -6.34%.
`O=c1nc(CNc2ccccc2)[nH]n1Cc1ccccc1`: the Percent Effect is -3.5% in experiment [1]; 7.89% in [2]; 10.7% in [3]; 0.216% in [4]; -4.58% in the experiment on Trypanosoma cruzi; -1.18% in [5]. Moreover, the Percent Effect in experiment [6] is 19.5%; in the experiment filed under Homo sapiens, 3.25%; in [7], 9.57%; in [8], 13%; in experiment [9], -4.75%.
Turning to `CC(=O)Nc1nc(C(=O)Nc2ccc(N3CCCCC3)nc2)cs1`, the Percent Effect in [1] is -1.91%; in [2], -3.8%; in experiment [3], 22.9%; in experiment [4], 0.734%; in the experiment on Trypanosoma cruzi, -3.18%; in [5], -1.5%. Moreover, the Percent Effect was 10.6% in experiment [6]; 11.2% in the experiment listed under Homo sapiens; 9.38% in [7]; 10.1% in experiment [8]; -11.6% in experiment [9].
Turning to `O=C(c1ccc(F)cc1)N1CCN2C[C@H](OCc3ccccn3)C[C@H]2C1`, the Percent Effect was -5.08% in experiment [1]; 8.11% in [2]; 5.44% in [3]; -1.47% in experiment [4]; -2.83% in the experiment with Trypanosoma cruzi; 1.59% in [5]. Further, the Percent Effect was 20.7% in [6]; -8.06% in the experiment filed under Homo sapiens; 7.57% in experiment [7]; 12.8% in experiment [8]; 1.66% in experiment [9].
As for `CN(C)C[C@H]1OC[C@@H]2CCN(C(=O)c3ccco3)C[C@@H]21`, the Percent Effect is -8.17% in [1]; -2.7% in [2]; -0.601% in experiment [3]; -7.74% in [4]; -3.23% in the experiment on Trypanosoma cruzi; 0.248% in [5]. In addition, the Percent Effect in experiment [6] is -0.0858%; in the experiment listed under Homo sapiens, 11.6%; in [7], 1.07%; in experiment [8], 3.7%; in [9] it was 0.795%.
As for `CC(C)n1ncc2c1NC(=O)CC21C(=O)Nc2c(Cl)cc(Cl)cc21` (stereo not given), the Percent Effect was -1.94% in experiment [1]; 6.67% in experiment [2]; 3.17% in experiment [3]; 6.18% in [4]; -0.197% in the experiment with Trypanosoma cruzi; -9.33% in experiment [5]. Also, the Percent Effect is 1.29% in experiment [6]; 13.3% in the experiment filed under Homo sapiens; 2.12% in experiment [7]; 10.3% in experiment [8]; -4.48% in experiment [9].
In the case of `COc1ccc(CN(Cc2cccnc2)CC2CCCO2)c(OC)c1` (stereo not given), the Percent Effect is -1.69% in experiment [1]; -2.67% in experiment [2]; 11.4% in experiment [3]; 2.14% in [4]; 6.69% in the experiment on Trypanosoma cruzi; -1.63% in [5]. For the same molecule, the Percent Effect in [6] is 7.67%; in the experiment filed under Homo sapiens, 3.47%; in experiment [7], 2.13%; in experiment [8], 6.41%; in experiment [9], -2.64%.
Take `Cc1ccc(CNC(=O)Cn2ncc3c2c(C)nn3C)cc1`: the Percent Effect in [1] is 0.175%; in experiment [2], 4%; in experiment [3], 4.44%; in [4] it was 1.31%; with Trypanosoma cruzi, -6.68%; in [5], -16.4%. Also, the Percent Effect in experiment [6] is 10.2%; in the experiment filed under Homo sapiens, 6.77%; in [7], 3.17%; in experiment [8], 7.69%; in [9], -8.77%.

Source of the values: ChEMBL document CHEMBL3988442, “University of Dundee, Small-Polar-MMV Screening Library” (2021).
